# Compound activity deposited in PubChem BioAssay by National Center for Advancing Translational Sciences (NCATS).
# LmPK inhibitor = LmPK (Leishmania mexicana) enzyme inhibition; purified LmPK, Kinase-Glo ATP luminescence, 1 h; 290,000 tested, 0.37% active; Q27686; Potency, µM (series often up to 57.5 µM), for inactives: at the highest dose activity change, negative = inhibition, hits mostly inhibitors; active = well fitted curve in the direction sought with a large enough effect; inconclusive = small, poorly fitted or top-dose-only effect, or another doubt; inactive = no such curve, though single readings can be large; an effect the other way counts as inactive or inconclusive; also: potency is read from the fitted curve at half-maximal effect; % is scaled to controls: 0 for no effect and ±100 for the full control effect
# Target sequence (Q27686 whole entry, looked up): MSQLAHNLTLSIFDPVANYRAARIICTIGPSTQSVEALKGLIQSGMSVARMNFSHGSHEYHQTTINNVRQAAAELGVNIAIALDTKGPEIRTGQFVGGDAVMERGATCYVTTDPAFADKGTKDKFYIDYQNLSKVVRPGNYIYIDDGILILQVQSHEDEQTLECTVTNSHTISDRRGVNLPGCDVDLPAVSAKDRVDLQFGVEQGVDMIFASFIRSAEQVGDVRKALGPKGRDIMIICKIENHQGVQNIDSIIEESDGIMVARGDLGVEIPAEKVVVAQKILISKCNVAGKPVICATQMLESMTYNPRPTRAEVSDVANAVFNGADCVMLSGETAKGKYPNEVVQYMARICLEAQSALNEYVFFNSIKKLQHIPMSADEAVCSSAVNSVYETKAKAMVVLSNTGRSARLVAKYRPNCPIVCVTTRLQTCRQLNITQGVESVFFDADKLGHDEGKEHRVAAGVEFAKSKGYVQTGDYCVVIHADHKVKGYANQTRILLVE
#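 0.1 nM LmPK, 0.5 mM PEP, 0.1 mM ADP; 50 mM imidazole pH 7.2, 7 mM MgCl2, 50 mM KCl; 1 h RT. Kinase-Glo luminescence readout, normalized to no-enzyme (full inhibition) and uninhibited wells.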
# TbPYK inhibitor = inhibitors of Trypanosoma brucei pyruvate kinase; 410,000 tested, 0.12% active; Q57TT1; TbPYK enzyme, Kinase-Glo Plus ATP luminescence, 45 min; Potency, µM (doses to about 76.8 µM), for inactives: at the highest dose activity, negative = inhibition, usual class: inhibitors; active = well fitted curve in the direction sought with a large enough effect; inconclusive = small, poorly fitted or top-dose-only effect, or another doubt; inactive = no such curve, though single readings can be large; an effect the other way counts as inactive or inconclusive; also: potency is read from the fitted curve at half-maximal effect; % is scaled to controls: 0 for no effect and ±100 for the full control effect; nearly all actives have a fitted effect of over 50% in size
#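 Quantitative HTS: titrated library compounds versus trypanosomal pyruvate kinase in TEA buffer (pH 7.2) containing KCl, MgCl2, BSA and Tween-20. Reactions were initiated with ADP, 130 uM final. Kinase-Glo Plus luminescence was read after 45 min at RT.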
# CHX counter-1 = counter-screen hit for Shiga toxin inhibitors, cycloheximide; max response, %; 300,000 tested, 12% active; AID 2314; cell reporter, cycloheximide protein synthesis inhibition counterscreen; in the data active = max response mostly above about 13%, no sharp cut-off; inactive = mostly below about 14%; also: read at 38.3 µM for the half of the compounds with a filed dose; 0% is about no effect
# Shiga toxin inh = inhibitors of Shiga toxin in Vero cells; Vero cells, Shiga toxin protein synthesis inhibition reporter; inhibition, % at 38.7 µM; 290,000 tested, 9.2% active; in the data active = inhibition mostly above about 28%, no sharp cut-off; inactive = mostly below about 43%; also: 0% is about no effect
# NS1 inh = inhibitors of influenza NS1 protein function | Potency, µM (titrated, usually from 46.1 µM), without a hit: top-dose activity, positive = more growth | 270,000 tested, 0.4% active; also: potency is read from the fitted curve at half-maximal effect; actives are rising curves; nearly all actives have a fitted effect of over 50% in size
#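 A cell-based growth assay was used: compounds that relieve NS1-induced slow growth of budding yeast raise OD600. Assay medium was yeast nitrogen base with ammonium sulphate and -URA supplement, pH 6.0, with 2% galactose.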
# SARS PLP yeast = SARS-CoV PLP inhibition in yeast; S. cerevisiae expressing SARS-CoV PLpro, growth rescue; 330,000 tested, 0.19% active; Potency, µM (highest dose often 32.9 µM), for the others: at the highest dose activity, positive = growth rescue, most hits filed as activators; also: potency is read from the fitted curve at half-maximal effect; 0% is about no effect; nearly all actives have a fitted effect of over 55% in size
# CHX counter-2 = protein synthesis counter-screen activity for Shiga toxin hits; shares compounds with Shiga toxin inh; Cycloheximide counterscreen, protein synthesis reporter, Shiga toxin assay; Potency, µM (titrated, usually from 38.3 µM), for the others: at the highest dose activity (activation), usual class: activators; 510 tested, 3% active; AID 2318; also: potency is read from the fitted curve at half-maximal effect; 0% is about no effect
# Starred values were filed as active, the others as inactive; u = inconclusive; x = no result shown; ! = repeats disagree. This is one part of a sample in which hits are shown more often than they occur. Unless noted, calls follow the shape of the full dose curve.
SMILES,LmPK inhibitor,TbPYK inhibitor,CHX counter-1,Shiga toxin inh,NS1 inh,SARS PLP yeast,CHX counter-2
COc1ccc(CNC(=O)CN(C(=O)c2csnn2)c2ccc3c(c2)OCCO3)cc1,1%,-6%,9,43*,15%,5%,4%
COc1ccccc1CN(Cc1cccnc1)S(=O)(=O)c1ccc(-n2cnnn2)c(OC)c1,12%,-4%,1,47*,-12%,19%,-2%
COc1ccc(C/C(O)=C(\C#N)c2nc3ccccc3s2)cc1,1%,-4%,1,34*,-16%,-7%,-3%
COc1ccccc1C(=O)Nc1ccc(N2CCN(C(C)=O)CC2)cc1,-1%,0%,2,53*,0%,0%,-2%
CCC(C)C1C(C#N)=C(N)OC2=C1C(=O)CC(C)(C)C2 (stereo unspecified),5%,0%,-2,14*,-84%,-5%,-2%
COc1ccc2[nH]c(C)c(CN3CCCCC3)c(=O)c2c1,5%,-1%,-8,-28,4%,4%,x
CCOC(=O)N1CCN(C(=O)Nc2ccc3nc(C)c(C)nc3c2)CC1,-1%,4%,6,136*,12%,1%,-2%
COc1ccc(C(=O)Nc2sc3c(c2C(=O)O)CC(C)(C)OC3)cc1,1%,1%,-3,13,11%,18%,x
Cc1cccc(NC(=O)c2oc3ccccc3c2NC(=O)c2cc(=O)c3ccccc3o2)c1,x,-3%,x,x,x,x,x
CCNC(=O)C1(C)CCCN(C(=O)c2ccnc(Cl)c2)C1 (stereo unspecified),x,3%,x,x,x,x,x
CN(C)S(=O)(=O)c1ccc(C(=O)Nc2ccc(CN3CCCC3)cc2)cc1,-1%,-9%,7,51*,u,3%,1%
COc1ccc(NC(=O)C2(C)CCCN(C(C)=O)C2)cc1F (stereo unspecified),x,3%,x,x,x,x,x
Cc1ccc(F)cc1N=Cc1c(O)c2ccccc2oc1=O,1%,1%,-1,-17,-4%,-3%,x
Cc1cc(NC(=O)COc2ccc3ccccc3c2Br)no1,x,0%,x,x,x,1%,x
Cc1cc(NC(=O)/C=C/c2ccc(Br)cc2)no1,-5%,-5%,7,56*,14%,2%,u
Cc1cc(C)cc(NC(=O)CSc2nccn2C2CCCC2)c1,x,2%,x,x,x,x,x
COc1cccc(Oc2ccc(N)cn2)c1,5%,2%,9,29*,2%,0%,1%
CCOc1ccccc1NC(=O)C(=O)NCCc1sc(-c2cccc(F)c2)nc1C,x,-7%,x,x,x,x,x
Cc1cc(C)nc(Sc2ccc3nnnn3n2)n1,-1%,-3%,10,31*,-4%,0%,9%
O=C(NCc1cccnc1)c1cnc2n(c1=O)CCS2,3%,-9%,3,10,-1%,-16%,x
COc1ccc2c(c1[N+](=O)[O-])CCC/C2=N/OC(=O)c1cccc2ccccc12,0%,1%,2,5,-3%,3%,x
CCOC(=O)c1ccc(N/C=C/C(=O)c2ccc(OC)c(OC)c2)cc1,1%,4%,14,58*,-5%,-9%,3%
Cc1c(NC(=O)c2ccc3c(c2)OCO3)cccc1-c1nc2ccccc2o1,1%,-5%,8,39*,-14%,-3%,4%
Cc1cccc(OCCn2c(SCC(=O)O)nc3ccccc32)c1,x,-28%,x,x,x,x,x
O=C(Cc1ccccc1)Nc1ccc(NC(=O)c2cccs2)cc1,4%,-1%,15,25,x,-6%,x
SMILES,LmPK inhibitor,TbPYK inhibitor,CHX counter-1,Shiga toxin inh,NS1 inh,SARS PLP yeast,CHX counter-2
CCc1nn(CC(=O)NCCc2ccc(Cl)cc2)c(=O)c2cc3ccccc3n12,x,1%,x,x,x,x,x
CNC(=O)c1cccn(Cc2ccc(C(F)(F)F)cc2)c1=O,-1%,-1%,6,26*,x,-3%,-3%
CCc1ccc(C(=O)CN(C#N)c2nc(C)cc(C)n2)cc1,-5%,3%,4,25,-31%,-3%,x
CCOc1ccc(N(CC(=O)NCc2ccc3c(c2)OCO3)C(=O)c2csnn2)cc1,-3%,6%,4,37*,1%,-9%,1%
COc1ccc2nc3cc(Cl)ccc3c(NCCCN3CCN(CCCNc4c5ccc(Cl)cc5nc5ccc(OC)cc45)CC3)c2c1,x,x,10,34*,x,x,0%
CCC(Sc1nc2cc3c(cc2c(=O)n1CCCCCC(=O)NCc1ccc2c(c1)OCO2)OCO3)C(=O)NCCCOC (stereo unspecified),x,2%,x,x,x,x,x
CCCn1c(=O)c2sccc2n2c(CCCC(=O)Nc3ccc(Oc4ccc(Cl)cc4)cc3)nnc12,x,6%,x,x,x,x,x
CC(=O)c1cccc(S(=O)(=O)N2CCN(CCOc3ccccc3)CC2)c1,x,-2%,x,x,x,2%,x
Nc1nc(-c2nn(Cc3ccccc3F)c3ncccc23)ncc1C1CC1,x,x,2,28*,x,x,3%
CN(C)C(CNC(=O)CCC(=O)c1ccc(Br)cc1)c1ccccc1 (stereo unspecified),-5%,5%,11,38*,1%,-3%,-1%
COc1cccc(-c2noc(COc3ccc(C(C)(C)C)cc3)n2)c1,x,2%,x,x,x,x,x
O=C(c1ccc(NC(=S)NCc2ccc(Cl)cc2)cc1)N1CCCCC1,-1%,1%,-4,40,x,0%,x
COc1ccccc1/C=C/C(=O)OCc1nc2ccccc2c(=O)[nH]1,-6%,0%,2,45*,u,-2%,1%
Cc1ccc2c(c1C)NC(C(=O)O)C1CC=CC21 (stereo unspecified),-7%,u,5,110*!,8%,4%,-2%
Cc1c(O)cc2c(c1O)C(=O)CC(c1ccccc1)O2 (stereo unspecified),4%,-4%,-1,-4,-62%,-5%,x
Cc1ccc(N2CCN(C(=O)c3ccccc3NC(=O)c3ccccc3C(=O)O)CC2)cc1,-1%,10%,3,39*,24%,19%,-1%
O=c1n(Cc2ccc(F)cc2)nc2n1-c1ccccc1SC2,-3%,0%,14,31*,-10%,1%,6%
CSCCC(NS(=O)(=O)c1cccs1)C(=O)Nc1ccc(C)c(Cl)c1 (stereo unspecified),x,4%,x,x,x,x,x
CN(C)c1ccc(NC(=O)C2(c3cccs3)CCOCC2)cc1,x,-11%,x,x,x,x,x
